Laboratory results published in PubChem BioAssay AID1159580 (chemical genetic matrix, 2015).
Where “and” joins values, the source holds several entries; their conditions need not be identical. Equal entries are not always repeated. Hit rate of the full screen: of about 5,500 compounds, about 2,000 (36%) were called active. Roughly 18% stayed inconclusive and do not appear here. Rule as the data show it: active = normalized growth mostly below about 0.91 (no sharp cut-off); inconclusive = no clear call, values can overlap the other calls; inactive = mostly above about 0.92. The list shows a part of the results.

Assay: chemical genetic growth profiling, strain panel (AID 1159580);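 also: tested at 20 µM; growth read once vehicle control cultures reached saturation at 30 °C; 1 = growth at the plate median or of vehicle wells; lower values mean less growth of the strain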
Settings: S. cerevisiae deletion strains, growth OD

Measured: normalized growth

Nc1ncnc2c1ncn2[C@@H]1O[C@H](CO)[C@@H](O)[C@@H]1O
inactive: locus YAL013W, strain DEP1, stronger effect = lower value 1.01 | locus YAL021C, strain ccr4, stronger effect = lower value 1 | locus YAL026C, strain drs2, stronger effect = lower value 1.01 | locus YAL030W, strain snc1, stronger effect = lower value 1.01 | locus YBL061C, strain skt5, stronger effect = lower value 1.01 | locus YBR009C, strain hhf1, stronger effect = lower value 1.01 | locus YBR021W, strain FUR4, stronger effect = lower value 1 | locus YBR023C, strain chs3, stronger effect = lower value 1.01 | locus YBR171W, strain sec66, stronger effect = lower value 1.02 | locus YBR229C, strain ROT2, stronger effect = lower value 1.01 | locus YBR231C, strain swc5, stronger effect = lower value 0.997 | locus YBR279W, strain paf1, stronger effect = lower value 1.01 | locus YCL011C, strain gbp2, stronger effect = lower value 1.01 | locus YCL016C, strain dcc1, stronger effect = lower value 1 | locus YCL029C, strain bik1, stronger effect = lower value 1.05 | locus YCL061C, strain MRC1, stronger effect = lower value 1.01 | locus YCL069W, strain vba3, stronger effect = lower value 1.02 | locus YCR088W, strain abp1, stronger effect = lower value 1.01 | locus YDL005C, strain med2, stronger effect = lower value 1.02 | locus YDL035C, strain GPR1, stronger effect = lower value 1.01 | locus YDL040C, strain nat1, stronger effect = lower value 1.01 | locus YDL074C, strain BRE1, stronger effect = lower value 1.01 | locus YDL101C, strain DUN1, stronger effect = lower value 1.01 | locus YDL134C, strain PPH21, stronger effect = lower value 1.01 | locus YDL185W, strain tfp1, stronger effect = lower value 1.02 | locus YDL192W, strain arf1, stronger effect = lower value 1.03 | locus YDR001C, strain nth1, stronger effect = lower value 1.01 | locus YDR069C, strain doa4, stronger effect = lower value 1.01 | locus YDR101C, strain arx1, stronger effect = lower value 1.03 | locus YDR137W, strain rgp1, stronger effect = lower value 1.03 | locus YDR150W, strain NUM1, stronger effect = lower value 1.01 | locus YDR159W, strain sac3, stronger effect = lower value 1.01 | locus YDR162C, strain NBP2, stronger effect = lower value 1.01 | locus YDR195W, strain ref2 1.02 | locus YDR297W, strain sur2, stronger effect = lower value 1.01 | locus YDR318W, strain mcm21, stronger effect = lower value 1.04 | locus YDR334W, strain swr1, stronger effect = lower value 1.01 | locus YDR335W, strain msn5, stronger effect = lower value 1 | locus YDR388W, stronger effect = lower value 1.02 | locus YDR392W, strain spt3, stronger effect = lower value 0.986 | locus YDR502C, strain sam2, stronger effect = lower value 1.03 | locus YEL003W, strain gim4, stronger effect = lower value 1.02 | locus YEL037C, strain rad23, stronger effect = lower value 1.01 | locus YEL061C, strain CIN8 (second series), stronger effect = lower value 1.02 | locus YEL061C, strain CIN8, stronger effect = lower value 1.01 | locus YER015W, strain faa2, stronger effect = lower value 1.01 | locus YER016W, strain bim1, stronger effect = lower value 1.01 | locus YER110C, stronger effect = lower value 1.04 | locus YER111C, strain swi4, stronger effect = lower value 1.01 | locus YER155C, strain BEM2 (second series), stronger effect = lower value 1.02 | locus YER155C, strain BEM2, stronger effect = lower value 1 | locus YER167W, strain BCK2, stronger effect = lower value 1.01 | locus YFR010W, strain ubp6, stronger effect = lower value 1.02 | locus YGL078C, strain dbp3, stronger effect = lower value 1.02 | locus YGL086W, strain mad1, stronger effect = lower value 1.01 | locus YGL167C, strain pmr1, stronger effect = lower value 1.02 | locus YGL173C, strain kem1, stronger effect = lower value 1.01 | locus YGL227W, strain vid30, stronger effect = lower value 1.01 | locus YGL240W, strain doc1, stronger effect = lower value 1.02 | locus YGL248W, strain PDE1, stronger effect = lower value 1.01 | locus YGL253W, strain hxk2, stronger effect = lower value 1.02 | locus YGR078C, strain PAC10, stronger effect = lower value 1.01 | locus YGR135W, strain pre9, stronger effect = lower value 1.03 | locus YGR229C, strain SMI1, stronger effect = lower value 1.01 | locus YGR252W, strain gcn5, stronger effect = lower value 1.06 | locus YHR013C, strain ard1, stronger effect = lower value 1.03 | locus YHR027C, strain rpn1, stronger effect = lower value 1.01 | locus YHR030C, strain SLT2, stronger effect = lower value 1.01 and 0.991 | locus YHR079C, strain IRE1 (second series), stronger effect = lower value 1.02 | locus YHR079C, strain IRE1, stronger effect = lower value 0.995 | locus YHR094C, strain hxt1, stronger effect = lower value 1.02 | locus YHR129C, strain ARP1, stronger effect = lower value 1 | locus YHR142W, strain chs7, stronger effect = lower value 1.03 | locus YHR200W, strain rpn10, stronger effect = lower value 1.03 | locus YIL066C, strain RNR3, stronger effect = lower value 1.01 | locus YIL073C, strain SPO22, stronger effect = lower value 1.08 | locus YIL125W, strain kgd1, stronger effect = lower value 1.02 | locus YIR030C, strain dcg1, stronger effect = lower value 1.03 | locus YJL092W, strain hpr5, stronger effect = lower value 1.01 | locus YJL095W, strain BCK1 (second series), stronger effect = lower value 1.01 | locus YJL095W, strain BCK1, stronger effect = lower value 1.03 and 0.999 | locus YJL115W, strain asf1, stronger effect = lower value 1.01 | locus YJL129C, strain trk1, stronger effect = lower value 1.01 | locus YJL134W, strain LCB3, stronger effect = lower value 1.01 | locus YJL154C, strain vps35, stronger effect = lower value 1.02 | locus YJL164C, strain tpk1, stronger effect = lower value 1.03 | locus YJL166W, strain qcr8, stronger effect = lower value 1.01 | locus YJL168C, strain set2, stronger effect = lower value 1.03 | locus YJL187C, strain SWE1 (second series), stronger effect = lower value 1.02 | locus YJL187C, strain SWE1, stronger effect = lower value 1.01 | locus YJR043C, strain POL32, stronger effect = lower value 1.02 | locus YJR066W, strain TOR1, stronger effect = lower value 0.943
